Pf Dd2 growth – inhibitors of Plasmodium falciparum Dd2 growth | 120,000 compounds, 4.3% hits | P. falciparum Dd2 growth, SYBR Green, 72 h | Potency, µM (series often up to 28.9 µM), actives largely listed as inhibitors; active = well fitted inhibition curve with a large enough effect; note: nearly all actives have a fitted effect of over 65% in size
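Infected erythrocytes (Dd2, 0.3% parasitemia, 2.5% hematocrit final) are added to compound in RPMI-1640/Albumax II medium, grown 72 h at 37C in low oxygen, then lysed with saponin/Triton-X containing SYBR Green and read by fluorescence.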
A number is an active result; [ ] = another dose, or the depositor's remark. This is one part of a sample in which hits are shown more often than they occur.

What do the screens show for `COC1CCCN(c2ncc(C(C)(C)C(=O)O)c(N3CCOCC3)n2)C1` (stereo not drawn)?
Pf Dd2 growth: inactive

What do the screens show for `CCOCCn1c(=O)[nH]c2cc(C(=O)NCCc3ccc(C)s3)ccc21`?
Pf Dd2 growth: inactive

How did O=C(NCc1nnc2cc(-c3nc(C4CC4)no3)ccn12)c1ccccc1Cl do in these assays?
Pf Dd2 growth: inactive

Results for CCOc1ccccc1NC(=O)Cn1c(=O)ccc2cc(S(=O)(=O)N3CCC(C)CC3)ccc21 ?
Pf Dd2 growth: 13µM

What do the screens show for `O[C@@H]1CC(CNCc2nccs2)(COc2cccnc2)C[C@@H]1O` (stereo partly drawn)?
Pf Dd2 growth: inactive

Results for COc1ccc(CN(Cc2ccco2)c2cnc(S(C)(=O)=O)nc2C(=O)Nc2ccc(C)c(Cl)c2)cc1 ?
Pf Dd2 growth: 10µM

Results for O=C(NCCN1CCCCC1)c1ccc(-c2nnc3ccc(NC(=O)C4CCC4)cn23)cc1 ?
Pf Dd2 growth: 1.3µM

What do the screens show for `O=C1Nc2ccccc2O[C@H]2C[C@@H]1N(Cc1nccs1)C2`?
Pf Dd2 growth: inactive

What do the screens show for `COc1cccc(CC(=O)NCC(=O)N2CCCCCCNC(=O)CC2c2ccccc2)c1` (stereo not drawn)?
Pf Dd2 growth: inactive

How did COc1ccc(-c2nc(C3CC(=O)N(c4ccc(F)c(Cl)c4)C3)no2)c(C)c1 (stereo not drawn) do in these assays?
Pf Dd2 growth: inactive

How did O=C([C@@H]1C[C@H](F)CN1S(=O)(=O)Cc1ccc(Cl)cc1)N1CCCCC1 do in these assays?
Pf Dd2 growth: inactive

How did CC(C)CN[C@H]1[C@H](O)[C@@H](N2CCC(Cc3ccccc3)CC2)[C@@H]2OC[C@H]1O2 do in these assays?
Pf Dd2 growth: 3.98µM

What do the screens show for `COc1ccc(NC(=O)O[C@@H]2CC[C@]3(C)C(CC[C@@H](O)[C@H]3CC(=O)N3CC[C@@H](O)C3)[C@]2(C)CO)cc1` (stereo partly drawn)?
Pf Dd2 growth: inactive

How did CC(C)c1ccc(CN2CCc3nc(N4CCN(C)CC4)[nH]c(=O)c3CC2)cc1 do in these assays?
Pf Dd2 growth: inactive[5.79 µM]

How did Fc1ccc(-c2cc(CC3(NCc4cccnc4)COC3)no2)cc1 do in these assays?
Pf Dd2 growth: inactive

Results for O=C1COc2ccc(NCc3cccs3)nc2CN1Cc1ccc(C(F)(F)F)cc1 ?
Pf Dd2 growth: inactive

What do the screens show for `CC(C)c1noc(CC2CCN(C(=O)c3cccs3)CC2)n1`?
Pf Dd2 growth: inactive

How did CN1CCCCCC1C(=O)N1CCC(N2CCC(C(=O)NCc3ccccn3)CC2)CC1 (stereo not drawn) do in these assays?
Pf Dd2 growth: inactive

What do the screens show for `O=C(c1ccoc1)N1CCN(c2nnc3ccccn23)CC1`?
Pf Dd2 growth: inactive

What do the screens show for `O=C(CCC1CCCC1)N1CCC(Cc2nc(C3CCOCC3)no2)CC1`?
Pf Dd2 growth: inactive

How did COCc1nc(C2CC(=O)N(C3CCCCC3)C2)no1 (stereo not drawn) do in these assays?
Pf Dd2 growth: inactive

What do the screens show for `CCCCNc1nc2ccccc2c2nc(-c3ccccc3)nn12`?
Pf Dd2 growth: 3.2µM

How did O=C1NCCOCCN(C(=O)NC2CCCCC2)[C@@H]2CCCC[C@H]12 do in these assays?
Pf Dd2 growth: inactive

What do the screens show for `Cc1cc(C(=O)N2CCN(c3ccc(F)cc3)CC2)c2c(C)nn(-c3cccc(Cl)c3C)c2n1`?
Pf Dd2 growth: inactive

How did Nc1nc2c(c(C(=O)N[C@H](c3ccccn3)C3CC(O)C3)n1)CCCC2 (stereo partly drawn) do in these assays?
Pf Dd2 growth: inactive

How did COc1ccc(N2Cc3c(ncnc3N3CCN(C(C)=O)CC3)N(C)CC2=O)cc1 do in these assays?
Pf Dd2 growth: inactive

Results for COc1cccc(NC(=O)c2sc3nc(C)c(C(=O)Nc4ccc(C)cc4C)c(-c4ccccc4Cl)c3c2N)c1 ?
Pf Dd2 growth: 1µM

How did COCCN1CCNc2nc(CNCc3cccc(Cl)c3)n(Cc3ccccc3)c2C1=O do in these assays?
Pf Dd2 growth: inactive

Results for CCOC(=O)c1c(C)oc2nc(C)nc(NCCCN3CCN(c4cc(Cl)ccc4C)CC3)c12 ?
Pf Dd2 growth: inactive

What do the screens show for `CCOC(=O)c1c(C)[nH]c(C)c1S(=O)(=O)N(C)CC(=O)Nc1cc(Cl)ccc1OC`?
Pf Dd2 growth: 10µM

What do the screens show for `CCOC(=O)N1CCN(C(=O)c2ccc3c(c2)N(Cc2ccccc2F)C(=O)c2ccccc2S3=O)CC1` (stereo not drawn)?
Pf Dd2 growth: inactive

What do the screens show for `O=C(c1cccc(F)c1)N1CCCC(Nc2ccc(F)cc2)C1` (stereo not drawn)?
Pf Dd2 growth: inactive

How did O=C(Nc1ccc2c(N3CCCC3)ncnc2c1)c1cc(F)ccc1F do in these assays?
Pf Dd2 growth: 3.16µM

What do the screens show for `CC(=O)N[C@H]1CN(S(=O)(=O)c2ccc(C)c(F)c2)C[C@@H]1C(C)C`?
Pf Dd2 growth: inactive

How did COCCNC(=O)C1COC2(CCN(C(=O)c3ccc(F)cc3)CC2)N1C(=O)c1cccc(C)c1 (stereo not drawn) do in these assays?
Pf Dd2 growth: inactive

Results for O=C(Nc1cc(Cl)ccc1Cl)c1cc2nc(-c3ccc4c(c3)OCO4)cc(C(F)(F)F)n2n1 ?
Pf Dd2 growth: inactive

Results for CCc1cccc(-n2nnnc2N2CCN(C(=O)Nc3ccc(C)c(Cl)c3)CC2)c1 ?
Pf Dd2 growth: inactive

What do the screens show for `CCNC(=O)N1CCC(Cc2ncc(C)n2C(C)C)C1` (stereo not drawn)?
Pf Dd2 growth: inactive

How did COc1cccc(N2C(=O)NC(=NC3CCCC3)C23CCN(Cc2ccc(F)cc2)C3)c1 (stereo not drawn) do in these assays?
Pf Dd2 growth: 12.6µM

How did COCCn1cnc2ccc(OCc3ccc(C(F)(F)F)cc3)nc2c1=O do in these assays?
Pf Dd2 growth: inactive

How did CC(=O)N1CC[C@H](c2nnc(-c3cccnc3)o2)C1 do in these assays?
Pf Dd2 growth: inactive

Results for O=C([C@H]1C[C@H](Oc2ccccc2)CN1C(=O)C1CCCC1)N1CCOCC1 ?
Pf Dd2 growth: inactive

How did COc1cccc(-c2ccc(NC(=O)C3CCCN3C(=O)CNC(C)=O)cc2)c1 (stereo not drawn) do in these assays?
Pf Dd2 growth: inactive

How did COc1cccc(NC(=O)c2sc3nc(C)c(C(=O)Nc4ccc(C)cc4C)c(-c4sccc4C)c3c2N)c1 do in these assays?
Pf Dd2 growth: 2.2µM

What do the screens show for `O=c1c(N2CCc3ccccc3C2)csc2ccccc12`?
Pf Dd2 growth: inactive

Results for CCCNC(=O)N1CC[C@@H](CC(=O)O)[C@@H](CC2=NCCc3ccc(C(C)(C)C)cc32)C1 ?
Pf Dd2 growth: inactive

How did CC(C)CCN1CCC(N2CCN(C(=O)C3CC3)CC2)C1=O (stereo not drawn) do in these assays?
Pf Dd2 growth: inactive

What do the screens show for `O=C1Nc2ccc(-c3ccccc3F)cc2C(=O)N2CCN(C(=O)c3cccnc3)C[C@H]12`?
Pf Dd2 growth: inactive

How did COc1ccc(CC(=O)N2CC[C@H](CO)[C@H](O)C2)c(OC)c1 do in these assays?
Pf Dd2 growth: inactive

How did O=C1Nc2ccccc2CC12CCN(Cc1ccc(OC(F)(F)F)cc1)C2 (stereo not drawn) do in these assays?
Pf Dd2 growth: 11.2µM

Results for O=S(=O)(c1ccccc1)c1nc(-c2ccc(F)cc2)oc1NCc1ccccc1 ?
Pf Dd2 growth: inactive

How did CCCc1nnc(NC(=O)CSc2nnc3c4ccccc4n(CC)c3n2)s1 do in these assays?
Pf Dd2 growth: inactive

How did CC(NC(=O)Cc1cccn1-c1cccc(Cl)c1)c1cccnc1 (stereo not drawn) do in these assays?
Pf Dd2 growth: inactive

Bioassay records as filed in PubChem.
